According to PubChem BioAssay AID1117306 (National Center for Advancing Translational Sciences (NCATS), 2015):
The source made the active and inactive calls. The call rests on the fitted dose curve.

Conditions: Ebola virus entry assay, blue channel imaging

Compound	outcome	AC50
Cc1nnc(C(C)C)n1C1C[C@H]2CC[C@@H](C1)N2CC[C@H](NC(=O)C1CCC(F)(F)CC1)c1ccccc1 (stereo not given in full)	inactive	–
CCCCc1oc2ccc(NS(C)(=O)=O)cc2c1C(=O)c1ccc(OCCCN(CCCC)CCCC)cc1	–	4.85 µM (active)
C[C@@H]1O[C@@H](O[C@H]2CC[C@@]3(C)[C@H](CC[C@@H]4[C@H]3C[C@@H](O)[C@]3(C)[C@@H](C5=CC(=O)OC5)CC[C@]43O)C2)C[C@H](O)[C@@H]1O[C@H]1C[C@H](O)[C@H](O[C@H]2C[C@H](O)[C@@H](O)[C@@H](C)O2)[C@H](C)O1 (stereo in doubt)	inactive	–
CC[C@]1(O)C[C@@H]2CN(CCc3c([nH]c4ccccc34)[C@@](C(=O)OC)(c3cc4c(cc3OC)N(C)[C@H]3[C@@](O)(C(=O)OC)[C@H](OC(C)=O)[C@]5(CC)C=CCN6CC[C@]43[C@@H]65)C2)C1	–	0.137 µM (active)
CO[C@H]1C[C@@H]2CC[C@@H](C)[C@@](O)(O2)C(=O)C(=O)N2CCCC[C@@H]2C(=O)O[C@H]([C@H](C)C[C@@H]2CC[C@H](OCCO)[C@H](OC)C2)CC(=O)[C@H](C)C=C(C)[C@@H](O)[C@@H](OC)C(=O)[C@H](C)C[C@H](C)C=CC=CC=C1C	inactive	–
CO[C@H]1C[C@@H]2CC[C@@H](C)[C@@](O)(O2)C(=O)C(=O)N2CCCC[C@@H]2C(=O)O[C@H]([C@@H](C)C[C@@H]2CC[C@H](O)[C@H](OC)C2)CC(=O)[C@H](C)C=C(C)[C@@H](O)[C@@H](OC)C(=O)[C@H](C)C[C@H](C)C=CC=CC=C1C	inactive	–
CN1CCN(CCCN2c3ccccc3Sc3ccc(C(F)(F)F)cc32)CC1	–	9.68 µM (active)
CCCNCC(O)COc1ccccc1C(=O)CCc1ccccc1 (stereo not given)	–	9.68 µM (active)
CC[C@]1(O)C[C@H]2CN(CCc3c([nH]c4ccccc34)[C@@](C(=O)OC)(c3cc4c(cc3OC)N(C=O)[C@H]3[C@@](O)(C(=O)OC)[C@H](OC(C)=O)[C@]5(CC)C=CCN6CC[C@]43[C@@H]65)C2)C1	–	0.153 µM (active)
COc1cccc2c1C(=O)c1c(O)c3c(c(O)c1C2=O)C[C@@](O)(C(C)=O)C[C@H]3O[C@H]1C[C@H](N)[C@H](O)[C@H](C)O1	–	3.43 µM (active)
